ChEMBL document CHEMBL1157539, “Thousands of chemical starting points for antimalarial lead identification” (Nature, 2010)

What follows are molecules tested on Plasmodium falciparum (assay: GSK_TCMDC: Inhibition of Plasmodium falciparum 3D7 in whole red blood cells, using parasite LDH activity as an index of growth. Test compounds present at 2uM).
Format: functional

| Compound | Inhibition [%] |
| --- | --- |
| O=C1c2cc(I)ccc2SC1c1ccccc1 (configuration not stated) | 96 |
| O=C(N[C@@H](CC1CCCCC1)C(=O)NCCN1CCCCC1)c1ccc(O)c(-c2cccc(C(F)(F)F)c2)c1 | 99 |
| COc1ccc(C(=O)CCC(=O)N(CCSC(C)(C)C)Cc2ccc(-c3ccc(CNCCc4ccc(S(C)(=O)=O)cc4)cn3)cc2)cc1F.O=C(O)C(F)(F)F | 98 |
| NC(=O)c1ccccc1OCC(=O)Nc1cccc(-c2ccc(-c3nc4ccccc4[nH]3)cc2)c1 | 95 |
| COCCN(CCOC)c1ncc(-c2ccsc2)c(-c2nc(C)c(C)s2)n1 | 96 |
| O=C(Nc1ccc(Cl)cc1)Nc1ccc(-c2cccc(-c3nc4ccccc4[nH]3)c2)cc1 | 100 |
| COc1cc(OC)c(NC(=O)Nc2ccnc3ccccc23)cc1Cl | 97 |
| Cc1cccc(CNc2ncc(C)c(NCCC(=O)Nc3ccccc3)n2)c1.O=C(O)C(F)(F)F | 81 |
| Cc1c(NC(=O)COc2ccc(Cl)cc2C(=O)c2cc(F)cc(C(F)(F)F)c2)ccc2ncsc12 | 86 |
| CCn1c(SCC(=O)Nc2cc(C(F)(F)F)ccc2Cl)nc2ccccc2c1=O | 93 |
| Cc1cc(N2CCCC2)nc(Nc2ccc(NC(=O)C(C)Oc3ccccc3)cc2)n1 (configuration not stated) | 100 |
| CC1(C)N=C(N)N=C(N)N1c1ccc(Br)cc1.Cl | 94 |
| COc1cc(C2C(Oc3ccccc3)C(=O)N2Cc2ccc(F)cc2)cc(OC)c1OC (configuration not stated) | 100 |
| CN1CCc2ccc(NC(=O)Nc3cccc([N+](=O)[O-])c3)cc2C1 | 87 |
| Cc1noc(-c2cccs2)c1C(=O)NC(C)c1cccc2ccccc12 (configuration not stated) | 97 |
| Cc1cc(NC(=O)NCCN2CCC(NC(=O)c3ccc(C(F)(F)F)cc3)CC2)c2ccccc2n1.O=C(O)C(F)(F)F | 98 |
| O=C(NC(NC(=S)Nc1ccc([N+](=O)[O-])cc1)C(Cl)(Cl)Cl)c1cccc(Cl)c1 (configuration not stated) | 97 |
| Cc1cc(Cl)c(S(=O)(=O)N2CCc3ccccc32)cc1OCC(=O)NC1CCCCC1 | 100 |
| CCCCN(Cc1cnccc1-c1ccc(Br)cc1)c1ccc(C(O)(C(F)(F)F)C(F)(F)F)cc1.O=C(O)C(F)(F)F | 87 |

| Compound | Inhibition [%] |
| --- | --- |
| CCN(CC)S(=O)(=O)c1ccc(C=CC(=O)Nc2cc(Cl)ccc2N2CCOCC2)cc1 | 90 |
| Cc1c(C)n(C2CCCCC2)c2ncnc(OC3CCN(CC(=O)N4CCCC4)CC3)c12 | 95 |
| CC(=O)c1ccc2c(c1)CCN(CCC1CCC(NC(=O)c3cc4ccccc4[nH]3)CC1)CC2.Cl (configuration not stated) | 86 |
| NCCCN(Cc1ccc(Cl)c(Cl)c1)C(=O)Nc1ccc(Cl)c(Cl)c1 | 93 |
| O=C(Nc1cccc(-c2cccc(-c3nc4cc(C(F)(F)F)ccc4[nH]3)c2)c1)c1ccoc1 | 99 |
| CCOC(=O)c1ccc(NC(=O)N[C@@H](Cc2ccccc2)C(=O)NC2CCN(Cc3ccc(O)c(OC)c3)C2)cc1 (some centres not stated) | 88 |
| Br.N=C1N=C(N)NC2(CCCCC2)N1OCCOc1ccc(Cc2ccccc2)cc1 | 86 |
| COc1cc(C)c(NC(=O)c2cccc3c(=O)c(C)c(-c4ccccc4)oc23)cc1OC | 86 |
| CCCCCCCN1CC[C@@H](CCCc2ccnc3ccc(OCCN4CCNCC4)cc23)[C@@H](CC)C1.Cl | 100 |
| COc1ccc(NC(=O)Nc2ccc(C)c(-c3ccc(C(=O)NCCN4CCCC4)cc3)c2)cc1 | 95 |
| COc1ccc(S(=O)(=O)N2CCC(NS(=O)(=O)c3ccc(F)cc3)CC2)cc1 | 80 |
| COc1cc2c(c(Cl)c1OC)CCN(Cc1ccccc1)CC2c1ccc(NC(=O)C(F)(F)F)cc1 (configuration not stated) | 85 |
| CC(C)C(NC(=O)Cc1cccc2ccccc12)C(=O)Nc1cccc(C#N)c1 (configuration not stated) | 92 |
| COc1ccc2nccc([C@@H](O)CN3CCC(NC(=O)C(c4cc5ccccc5o4)N4CCN(c5ccccc5OC)CC4)CC3)c2c1 (some centres not stated) | 99 |
| CCN(CC)CCCC(C)Nc1c2cc(OC)ccc2nc2cc(Cl)c([N+](=O)[O-])cc12 (configuration not stated) | 100 |
| O=C(Nc1cc(Cl)ccc1-n1cncn1)C1(c2ccccc2)CC1 | 98 |
| Cc1cc(NC(=O)NCCN2CCC(NS(=O)(=O)c3ccc(Br)cc3)C2)c2ccccc2n1.O=C(O)C(F)(F)F (configuration not stated) | 99 |
| Cn1nccc1C(=O)NCCNCc1ccc(-c2cccc(-c3nc4cc(C(F)(F)F)ccc4[nH]3)c2)cc1.O=C(O)C(F)(F)F | 100 |
